Results: PubChem BioAssay

Tests used:
[1] = molecular target: Tumor necrosis factor receptor superfamily member 10B (Homo sapiens) (UniProt O14763); test: caspase-8 TRAIL sensitization, hit retest, confirmation, cell-based, NB7+caspase-8, with/without TRAIL, luminescence panel (AID 651596); conditions: NB7 neuroblastoma + caspase-8, TRAIL sensitization, luminescence viability, with TRAIL, mean of runs, at 10 µM, stronger effect = higher value
[2] = as above; conditions: NB7 neuroblastoma + caspase-8, without TRAIL, luminescence viability, without TRAIL, mean of runs, at 10 µM

Sequence of Tumor necrosis factor receptor superfamily member 10B (Homo sapiens) (O14763 whole entry, looked up): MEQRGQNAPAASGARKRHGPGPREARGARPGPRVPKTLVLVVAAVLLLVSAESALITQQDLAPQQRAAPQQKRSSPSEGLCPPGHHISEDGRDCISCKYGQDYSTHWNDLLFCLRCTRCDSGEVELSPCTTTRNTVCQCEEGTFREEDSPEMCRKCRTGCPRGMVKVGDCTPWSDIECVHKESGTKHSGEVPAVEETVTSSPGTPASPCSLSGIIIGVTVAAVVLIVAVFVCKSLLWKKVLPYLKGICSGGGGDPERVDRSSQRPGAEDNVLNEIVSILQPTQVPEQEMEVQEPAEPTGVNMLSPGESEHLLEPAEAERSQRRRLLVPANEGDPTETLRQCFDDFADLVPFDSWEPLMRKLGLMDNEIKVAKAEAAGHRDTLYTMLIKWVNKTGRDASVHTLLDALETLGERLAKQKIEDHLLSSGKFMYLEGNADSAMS

| Structure (SMILES) | activity [1] | activity [2] |
| --- | --- | --- |
| O=C(COc1ccc(Cl)cc1Cl)Nc1ccccc1F | 54.9% | 40.5% |
| O=C(CSc1nnc(NC(=O)c2ccc3c(c2)OCO3)s1)NCc1ccco1 | 85.4% | 83.7% |
| Cc1ccc(CS(=O)(=O)c2ncc(Cl)c(C(=O)Nc3nnc(C(C)C)s3)n2)cc1 | 67.5% | 59.3% |
| CCc1cc2c(COC(=O)CCNS(=O)(=O)c3cccc(C(F)(F)F)c3)cc(=O)oc2cc1O | 23.9% | 3.52% |
| O=C(Nc1cccc(O)c1)c1noc2c1CCCCC2 | 66.2% | 61% |
| Cc1[nH]cnc1C(=O)N/N=C/c1c(Cl)cccc1Cl | 58.7% | 57.6% |
| O=C1[C@H]2[C@@H](/C=C/c3ccccc3)N3C(=O)CN(CC4CC4)C(=O)[C@@]3(Cc3ccccc3)[C@H]2C(=O)N1c1ccccc1 | 73.9% | 97.8% |
| Cc1ccc(C2CC2c2n[nH]c(=S)n2-c2ccc(Cl)cc2)cc1 (stereo not drawn) | 63% | 45.3% |
| CN1C(=O)c2ccccc2C(C(=O)NCCCN2CCCC2)C1c1c[nH]c2ccccc12 (stereo not drawn) | 45.5% | 55.5% |
| CCC(=O)N1CCCc2cc(S(=O)(=O)N3CCN(c4ccccc4F)CC3)ccc21 | 17.2% | 1.9% |
| COc1cc(/C=N/Nc2nn3cnnc3c3ccccc23)cc(OC)c1OC | 73.9% | 76.2% |
| CS(=O)(=O)c1ccc2nc(NC(=O)c3cccc([N+](=O)[O-])c3)sc2c1 | 69.4% | 71.3% |
| C/C(=N\NC(=O)c1ccc2ccccc2c1)c1cccs1 | 60.5% | 67.2% |
| COc1ccc(-c2cc(-c3ccccc3)c(C#N)c(S(C)=O)n2)cc1 (stereo not drawn) | 95.2% | 99.2% |
| Cc1ccc(-c2nn(CC(=O)NCc3cc(-c4nn(C)c(=O)c5ccccc45)ccc3C)c(=O)c3ccccc23)cc1 | 90.9% | 35.5% |
| COc1ccccc1-c1nnc(-c2ccc(C)cc2)o1 | 46.6% | 43.5% |
| O=C(NCCN1CCOCC1)NC1(C(F)(F)F)Oc2ccc(Cl)cc2O1 (stereo not drawn) | 32.6% | 26.8% |
| COc1ccc(C(C(=O)NC2CCCCC2)N(C(=O)CCl)c2ccccc2Cl)cc1 (stereo not drawn) | 98.8% | 97.2% |
| N#Cc1cccnc1N1CCN(C(=O)c2cccc3c2C(=O)c2ccc(Cl)cc2S3(=O)=O)CC1 | 98.4% | 97.4% |
| O=C(Nc1ccc2c(c1)OCCO2)c1ccccc1 | 53.7% | 54.6% |
| CSc1ccc(/C=C/C(=O)NC(=O)c2ccccc2O)cc1 | 82.5% | 84.7% |
| CCCCCCCCCCCCCCC[C@@H](O)[C@@H](N)CO | 84.5% | 79.7% |
| Brc1ccc(-c2ccc(/C=N/Nc3nc4ccccc4[nH]3)o2)cc1 | 51.5% | 42.5% |
| O=C(Nc1cnn(C23CC4CC(CC(C4)C2)C3)c1)c1cnn2c(C(F)(F)F)cc(-c3ccco3)nc12 | 76.4% | 70.3% |

| Structure (SMILES) | activity [1] | activity [2] |
| --- | --- | --- |
| C=CCNc1ncnc2c1ncn2C1OC(CO)C(O)C1O (stereo not drawn) | 46.8% | 60.6% |
| O=C(CN(Cc1ccccc1)C(=O)CCl)c1cccc(Br)c1 | 99.3% | 93.5% |
| COc1ccc2[nH]c3c(NCCC4=CCCCC4)ncnc3c2c1 | 35.8% | 44.1% |
| Cc1cc(NC(=O)CSc2nnc(-c3ccc4c(c3)OCCO4)o2)no1 | 52.1% | 58.8% |
| CN(C(=S)NC(=O)c1ccc(Cl)cc1)C1CCCCC1 | 40.6% | 60% |
| CCc1nnc(NC(=O)CSc2nc3c(cc2C#N)CCCC3)s1 | 62.8% | 72.3% |
| Cc1ccc(CN2[C@@H](Cc3ccccc3)C(=O)CS2(=O)=O)cc1 | 81% | 60.2% |
| CCC(=O)Nc1ccc2oc(-c3cccc(C)c3)nc2c1 | 57.2% | 55.7% |
| Cc1cc(NC(=O)c2ccc(C(C)(C)C)cc2)no1 | 77.8% | 79.9% |
| C[C@H](NC(=O)c1[nH]cnc1C(=O)Nc1ccc(CNC(=O)OC(C)(C)C)cc1)C(=O)OCc1ccccc1 | 63.1% | 37.6% |
| COc1cccc2c1C(CO)N1C(C#N)C3CC(C(=O)O)C(C1C2)N3C (stereo not drawn) | 59.9% | 83.8% |
| C=CCNC(=S)N/N=C/c1ccc(C(F)(F)F)cc1 | 18.5% | 8.22% |
| O=C(Nc1ccc2nc(-c3ccco3)[nH]c2c1)c1cccs1 | 72.4% | 80.6% |
| O=C(/C=C/c1ccc([N+](=O)[O-])cc1)Nc1ncc([N+](=O)[O-])s1 | 69.1% | 68.5% |
| COc1ccccc1/C=C/C1(C(=O)NC2CCCC2)CC(=O)N1c1ccc(C)cc1 (stereo not drawn) | 90.2% | 88.8% |
| Nc1c(N(C(=O)Nc2ccc(Cl)c(Cl)c2)C2CCCC2)c(=O)[nH]c(=O)n1Cc1ccccc1 | 46.5% | 46% |
| c1c2c(cc3sc(N4CCOCC4)nc13)OCCO2 | 66.8% | 75% |
| CCOCc1nc(N)nc(N)c1-c1cccc(Cl)c1 | 46.8% | 61.9% |
| Cc1ccc(CS(=O)(=O)c2ncc(Cl)c(C(=O)Nc3ccc(OC(F)F)cc3)n2)cc1 | 5.62% | -6.55% |
| CC(C)(C)OC(=O)NCc1ccc(CNC(=O)c2[nH]cnc2C(=O)Nc2ccccc2F)cc1 | 43.6% | 34.9% |
| CCc1ccc(NC(=O)c2cnn3ccccc23)cc1 | 59.4% | 58.6% |
| O=C(OCn1ncc(Cl)c(Cl)c1=O)c1cccc(C(F)(F)F)c1 | 99.2% | 99.3% |
| Cc1onc(-c2ccccc2Cl)c1C(=O)O/N=C(\N)c1cccc([N+](=O)[O-])c1 | 92.2% | 93.3% |
| COc1cccc(C(=O)Nc2nc3ccccc3[nH]2)c1 | 91% | 85.3% |

| Structure (SMILES) | activity [1] | activity [2] |
| --- | --- | --- |
| O=C(Nc1nc2ccccc2[nH]1)c1ccccc1 | 88% | 84.5% |
| Cc1cccc(-n2ncc3c(N4CCCC4)ncnc32)c1 | 75.4% | 73.6% |
| Cc1cccnc1NC(=O)c1sc2ccccc2c1Cl | 33.3% | 23.5% |
| CCOC(=O)Cc1csc(NC(=S)NC(=O)c2ccc(C)cc2)n1 | 84.9% | 84.6% |
| Nc1c(N(CCC2=CCCCC2)C(=O)COc2ccc(F)cc2)c(=O)[nH]c(=O)n1Cc1ccccc1 | 27.3% | 23% |
| COc1ccc(N(C(=O)CCl)C(C(=O)NCCc2ccccc2)c2cccs2)cc1Cl (stereo not drawn) | 98.3% | 99.1% |
| CCC1=NN(C(=O)c2cccc(Br)c2)C(O)(c2ccc(Br)cc2)C1 (stereo not drawn) | 19.9% | 22.4% |
| CC(C)c1ccc(NC(=O)Nc2nc(C(N)COCc3ccccc3)cs2)cc1 (stereo not drawn) | 47.9% | 80.4% |
| Cc1ccnc(NC(=O)c2ccc(Br)s2)c1 | 52.3% | 53% |
| O=C(Nc1nnc(/N=C/c2ccco2)s1)c1ccc(F)cc1 | 39.8% | 28.4% |
| Cc1ccc(-c2csc(NC(=O)CSc3nnc4c(n3)[nH]c3ccccc34)n2)cc1 | 42.5% | 24.3% |
| O=C1c2ccccc2NC(c2ccc3c(c2)OCCO3)N1c1ccc2c(c1)OCCO2 (stereo not drawn) | 44.2% | 51.8% |
| Cc1csc(NC(=O)c2cc3c(s2)CCC3)n1 | 81.8% | 86.3% |
| CC(C)(C)c1ccc(-c2noc(CCC(=O)Nc3cccnc3)n2)cc1 | 48.3% | 50.9% |
| CCSc1ccc(-c2cc(NC=O)c3ncc(-c4cccc(C(=O)NCCN(C)C)c4)n3c2)cc1 | 50.4% | 87.7% |
| Cc1cc2ncc(-c3ncc(C(F)(F)F)cc3Cl)cn2n1 | 45.7% | 41.9% |
| Cc1ccc(Nc2nc(N)nc(CCl)n2)c(C)c1 | 98.9% | 98.6% |
| COc1ccc(Oc2c(Cl)cnn(-c3ccc(F)cc3)c2=O)cc1 | 98% | 94.2% |
| Cc1ccc2nc(-c3ccccn3)[nH]c2c1 | 81% | 83.9% |
| C=CCN1C=CC(=C/C=C(/C#N)C(=O)OCC)C=C1 | 50.2% | 41.9% |
| Nc1c(-c2ccccc2)cnn1-c1ccccc1 | 44.6% | 40.4% |
| Cc1ccccc1C(=O)O/N=C(\N)c1cccc([N+](=O)[O-])c1 | 80.9% | 79.9% |
| C(=N\Nc1nc2ccccc2[nH]1)/c1ccc2ncccc2c1 | 81% | 85.6% |
| O=C(Nc1nc2ccccc2[nH]1)c1ccc(F)cc1 | 90.8% | 91% |

| Structure (SMILES) | activity [1] | activity [2] |
| --- | --- | --- |
| CN(CCO)c1cc(Sc2nc3ccccc3s2)c2nonc2c1[N+](=O)[O-] | 18.5% | 91.7% |
| CCc1nnc(NC(=O)CSc2nc3c(cc2C#N)CCC3)s1 | 73.7% | 70.8% |
| CCc1ccc(/C=N/NC(=O)c2ccccn2)cc1 | 83.9% | 73% |
| Cc1ccc(C(=O)Nc2ncc(Cc3ccccc3)s2)o1 | 72.1% | 75% |
| CCOc1ccc(-c2ccc(SCC)nn2)cc1 | 75.4% | 71.5% |
| COC(=O)c1sc(NC(=S)NC(=O)c2ccccc2C)nc1C | 58% | 61.3% |
| O=S(=O)(c1ccccc1)c1nnn2c1nc(NC1CCN(Cc3ccccc3)CC1)c1ccccc12 | 97.9% | 48.9% |
| Cc1ccc(CN=c2c([N+](=O)[O-])nn(-c3cccc(C)c3)n2O)cc1 | 16.2% | 24.7% |
| Cn1cc([N+](=O)[O-])c(C(=O)Nc2nc(-c3ccc(Cl)cc3)cs2)n1 | 97.3% | 98.7% |
| O=C1CCC(=O)N1c1ccc(-c2nc3ccccc3s2)cc1 | 76.8% | 41% |
| COc1ccc(C(=O)/C=C2\C(=O)Nc3ccc(Br)cc32)cc1 | 49.3% | 77.4% |
| COc1cccc2oc3ccc(C#Cc4ccccn4)cc3c(=O)c12 | 71.8% | 87.5% |
| C/C(=N\NC(=O)c1ccc(F)cc1)c1ccccn1 | 44.9% | 61.7% |
| Cc1ccc2nc(NC(=O)c3ccco3)sc2c1 | 80.4% | 76.2% |
| COc1ccc(C(=O)Nc2ccccc2C(N)=O)cc1 | 56.5% | 56.2% |
| CC(=O)c1c(C)[nH]c(C(=O)Nc2ccc(C)cn2)c1C | 75.9% | 77.6% |
| Nc1ccccc1C(=O)NN=Cc1cccnc1 | 63.5% | 58.7% |
| Cc1ccc(NC(=O)c2ccc(C)cc2)cc1 | 64.9% | 63.8% |
| CNC[C@H](CC1CCCCC1)NC[C@H](Cc1ccccc1)NCCC12CC3CC(CC(C3)C1)C2 | 98.5% | 99.4% |
| O=C(Nc1ccc(Cl)cc1)/C(=C/c1cccc(O)c1)c1nc2ccccc2s1 | 95.7% | 98.1% |
| CCOc1ccc(-c2cc(C(=O)N/N=C(\C)c3cccnc3)c3ccccc3n2)cc1 | 74% | 69.6% |
| COc1ccc(-c2cc(C(=O)OCC(=O)N3CCOCC3)c3ccccc3n2)cc1 | 36.6% | 49.6% |
